The results in this text go back to the OligoGym collection.
Note: reference of the scale not given here.

In one assay the target is RABGEF1. Put plainly: pooled miR-30 sensor sort-seq; sequence = guide strand. The following applies: shRNA.
The sequence TTATCTTCTCGACTCTTTCTGG registered a sensor-assay potency score (higher = more potent) of -0.279.

TTCTTTTCTTCAAACTTGGAGA displayed a sensor-assay potency score (higher = more potent) of -0.783.

On to TTTCTTTTCTTCAAACTTGGAG, for which the sensor-assay potency score (higher = more potent) is -0.131.

Sequence TTTCAGAGTCAATAGCTGCTAA showed a sensor-assay potency score (higher = more potent) of -0.257.

For the sequence TTCTTCAATGCTTAGATCCCTT, the sensor-assay potency score (higher = more potent) is -0.412.

In turn, TTGGCTTCATTCATGATCCTTT returned a sensor-assay potency score (higher = more potent) of 0.202.

Sequence TTATACATTTGCTTGACGCCTA had a sensor-assay potency score (higher = more potent) of 0.54.

For the next assay, the target named is RAD18. Described as above. The settings on record: shRNA.
The sequence TTTCATTGAGTTTACTAGCTTC came in with a sensor-assay potency score (higher = more potent) of 0.211.

In turn, TAGAATTTAGCATCTTTCCTTG registered a sensor-assay potency score (higher = more potent) of -0.0135.

Turning to TTTCCTTCTTCTCTTCGCGTGA, the sensor-assay potency score (higher = more potent) is -0.0825.

Sequence TTTGTGAACAGAACTTCTGAGG registered a sensor-assay potency score (higher = more potent) of -0.395.

With TTTTCTTTTATCAACAACTCTG, the sensor-assay potency score (higher = more potent) came out at 0.0462.

The sequence TATAAATAGAAAATCTATCTGT had a sensor-assay potency score (higher = more potent) of 0.122.

Consider TACTTTGACAGCAAGATTCTTT, for which the sensor-assay potency score (higher = more potent) stood at 0.474.

In the case of TTTTGTGAACAGAACTTCTGAG, the sensor-assay potency score (higher = more potent) turned out to be 0.451.

The sequence TTTTCTAGCCTGATCCACCAGA gave a sensor-assay potency score (higher = more potent) of -0.673.

In the case of TTCTGTGTCTTGAAGATCGTTT, the sensor-assay potency score (higher = more potent) was found to be 0.506.

Regarding TTTATCAACAACTCTGATGTAG, the sensor-assay potency score (higher = more potent) was determined as 1.04.

Another assay addresses RAD54L. Described as above. The settings on record: shRNA.
The sequence TTCTTGATGATTTTCTCCCAGA registered a sensor-assay potency score (higher = more potent) of -0.985.

As to TTCTTAATGGACATCGTGCCAT, the sensor-assay potency score (higher = more potent) was -0.43.

Regarding TTCTTTTGACCATCTCGCCAGA, the sensor-assay potency score (higher = more potent) was -0.96.

TAGATATAGCAAGTCTTCTTTT returned a sensor-assay potency score (higher = more potent) of -1.02.

TTGACCATCTCGCCAGACCCGG: the sensor-assay potency score (higher = more potent) was -1.03.

In turn, TTACAAAGCTTCTTTAGCGAGG returned a sensor-assay potency score (higher = more potent) of -0.517.

Regarding TTGCACTCTGGACTCTGGCGTA, the sensor-assay potency score (higher = more potent) was -0.761.

TTGATTGGTTAGCTGACTCAAA displayed a sensor-assay potency score (higher = more potent) of -0.506.

With TTGTCTCAGAAACCTCTTGTAT, the sensor-assay potency score (higher = more potent) was -1.26.

Take TTCATGCTGACTGCTGTCCAGA: the sensor-assay potency score (higher = more potent) was -1.19.

TCTTGTATAACTCAGTCTGAAG yielded a sensor-assay potency score (higher = more potent) of -1.48.

With TTAACAAAATGTACCAAGCTGA, the sensor-assay potency score (higher = more potent) is -0.415.

The target in a further assay is RAD9A. The description is as above. The following applies: shRNA.
With TGAATCAATAGCAGCGTCCAGT, the sensor-assay potency score (higher = more potent) is -0.732.

For TTAATGAATCAATAGCAGCGTC, the sensor-assay potency score (higher = more potent) was -0.585.

Sequence TCACATCTAAGACACTGCCTGG had a sensor-assay potency score (higher = more potent) of -0.534.

The sequence TACAGTGACAGCCAGCTGGGGC gave a sensor-assay potency score (higher = more potent) of -0.774.

In the case of TCATTGGCAAAGTCGTCCGGGT, the sensor-assay potency score (higher = more potent) was -0.913.

With TTCCTTAGGAAGGTGAGCCTGA, the sensor-assay potency score (higher = more potent) was 0.111.

For the sequence TGTGCTGTGAGCCTGGAGCTGA, the sensor-assay potency score (higher = more potent) was -0.559.

Take TCAAGTTTGCTGACTCTGCAAA: the sensor-assay potency score (higher = more potent) was -0.678.

Consider TTTTTCCACCGTCTTCTCCAGC, for which the sensor-assay potency score (higher = more potent) is -1.2.

Turning to TTCATCAGGATCTTACAGCGCA, the sensor-assay potency score (higher = more potent) worked out at 0.0418.
